Experiments:
Assay in all cases: PBM binding z-score (relative to random genomic background probes); higher = stronger binding; sequences stand for … in GC…GCGATTGACAGCGTAGAATGAAGG
[1] = system: PPARg:RXRa IVT, anti-PPARg (NR concentration 270 nM, RXRa partner concentration 90 nM)
Procedure, shortened: (§1)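 Binding buffer was PBS pH 7.4 with 2% milk, 0.02% Triton X-100, 1 mM DTT, 0.2 mg/mL BSA and 0.4 mg/ml salmon testes DNA. In it, ligand-free nuclear receptor dimers were incubated 1 h on custom Agilent 4×180K protein-binding microarrays carrying double-stranded probes. Antibodies against each partner (one per run) detected binding, and z-scores were calculated against random background probes after regression normalization of scanned fluorescence.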

[2] = system: PPARg DBDmut:RXRa IVT, anti-PPARg (DBD mutation: PPARg1 K132A/R137A, NR concentration 270 nM, RXRa partner concentration 90 nM)
Procedure, shortened: as §1

[3] = system: PPARg DBDmut IVT, anti-PPARg (DBD mutation: PPARg1 K132A/R137A, NR concentration 270 nM)
Procedure, shortened: as §1

[4] = system: PPARg homodimer (NR concentration 180 nM)
Procedure, shortened: as §1

[5] = system: PXR:RXRa (NR concentration 270 nM, RXRa partner concentration 90 nM)
Procedure, shortened: as §1

[6] = system: PXR homodimer (NR concentration 270 nM)
Procedure, shortened: as §1

[7] = system: RARa homodimer (NR concentration 270 nM)
Procedure, shortened: as §1

[8] = system: RARb homodimer (NR concentration 270 nM)
Procedure, shortened: as §1

[9] = system: RARa:RXR (NR concentration 270 nM, RXRa partner concentration 90 nM)
Procedure, shortened: as §1

[10] = system: RARb:RXRa (NR concentration 270 nM, RXRa partner concentration 90 nM)
Procedure, shortened: as §1

Sequence	PBM binding z-score [1]	PBM binding z-score [2]	PBM binding z-score [3]	PBM binding z-score [4]	PBM binding z-score [5]	PBM binding z-score [6]	PBM binding z-score [7]	PBM binding z-score [8]	PBM binding z-score [9]	PBM binding z-score [10]
CGTCAAAGGTCAGCAGGTCAGTGAAAGCGACGTG	5.73	1.7	1.47	7.06	5.39	0.608	4.86	5.42		
CGTCAAAGTTCAAGGTCACGTAACAGAAAGCAGC	4.54	0.668	0.649	4.73	6.25	4.18	3.09	5.56	5.79	
ATCGAAAGGTCAAGGTGAGTATAGAGAAAGGGAA	5.43	2.02	1.2	4.09	5.13	1.19	2.51	5.32	5.85	
CCTTAGGGGTCAAGGTTATAGCACGGGTGGTACG	5.19	1.1	0.837	4.4	6.23	1.1	2.38	5.11		
CCTTAGGGGTCACTGACAGGTTATAGCATTTGGA	5.5	1.68	2.53	4.49	6.32	0.503	2.05	4.99		
ATCGAAAGGTCGACGAGGTGAGTAAACACCGTTT	1.85	0.135	1.17	1.63	3.05	0.324	0.378	2.98		3.85
CGTCAAAGGTCAAGGTAACGTAACAGAAAGCAGC	6.15	3.88	3.1	4.75	5.33	0.602	2.85	5.16	6.56	
TCTAGTCGGTCAAAGGTCACACACTCGAAATGCG	6.92	1.34	1.59	5.59	6.26	1.5	2.61	5.22		5.34
CCTCGGAGGACAGAAGGTCAAAGCTGTCCGCTTT	0.662	-1.42	-2.33	2.07	3.39	0.288	0.206	4.26		3.74
ATCAAAAGGTCGAGGTGAGTATAGAGAAAGGGAA	2.79	1.63	1.54	2.27	2.86	1.09	1.57	3.28		4.53
CGTCAAAGGTCAAAGGTCAGTGAAGAGATGACGG	6.51	2.46	1.92	4.68	7.37	1.83	3.92	6.09	9.15	
CAAACCAGGTCACAGAGGTCAAAGTCCGTGCGTA	7.43	3.56	2.74	5.78	7.23	14.2	4.25	5.56		5.41
TTACCAAGGTCAAGGTCGTTGATCCCTCTGTAGA	5.09	1.64	0.631	4.12	5.31	2.27	1.71	4.86	5.57	
GGAACGAGGTCAAGTTGATAGCAGAGTTTGATGG	6.52	2.59	0.598	3.81	5.86	2.91	2.1	4.59	5.81	
CTCGAAAGGTCGTGCTCAGATGAGTATACCAAAC	1.25	0.625	1.37	1.3	2.96	0.152	0.441	2.15		3.79
AATACAGGGTCATCGTAGGTCAGAGTACGCACAG	5.07	3.45	1.68	3.34		1.57	1.7	4.58	6.33	4.69
AGTCAAAGGTCATCTAGGTAACGTAAGATATGCT	6.77	2.25	1.94	3.75	5.44	1.34	2.2	5.29	6.03	
GGAACGAGGTCATTCGAGTTGATAGCATGGCGAT	5.89	0.79	0.0541	1.95		7.74	-0.0279	3.81	5.14	4.9
CAAACCAGGTCAAAGGTCAAAGTCGAGCCAACCA	7.43	2.48	1.06	4.04		2.11	3.33	5.45	9.04	5.8
CCTACTGGGTCAAAGGTCATTGATTCCAATGCTC	8.67	3.67	3.47	7.2		3.3	2.65	5.06		
CAAACGAGGTCAAGAGGTCAAAGTCCGCTTCCCG	7.14	1.86	1.69	5.31		6.05	2.73	6.42	8.32	
